# Assay results reported in PubChem BioAssay AID1671202 (University of Kansas High Throughput Screening Laboratory, 2021).
# Values joined by “and” are separate entries in the source; they are usually repeats but may differ in a detail not shown here. Equal values may be shown once. Among all 190,000 compounds or so, about 6,900 (3.6%) were called active. Cut-off read from the data, not from the text of the source: active = inhibition above about 50%; inactive = the rest. The sample as a whole holds a higher share of actives than the screen did. Some compounds were tested as several samples or in several runs, with calls that do not always agree.
# Biological target: Huntingtin (Homo sapiens) (UniProt P42858)
# Sequence (P42858 whole entry, looked up, stated change not applied): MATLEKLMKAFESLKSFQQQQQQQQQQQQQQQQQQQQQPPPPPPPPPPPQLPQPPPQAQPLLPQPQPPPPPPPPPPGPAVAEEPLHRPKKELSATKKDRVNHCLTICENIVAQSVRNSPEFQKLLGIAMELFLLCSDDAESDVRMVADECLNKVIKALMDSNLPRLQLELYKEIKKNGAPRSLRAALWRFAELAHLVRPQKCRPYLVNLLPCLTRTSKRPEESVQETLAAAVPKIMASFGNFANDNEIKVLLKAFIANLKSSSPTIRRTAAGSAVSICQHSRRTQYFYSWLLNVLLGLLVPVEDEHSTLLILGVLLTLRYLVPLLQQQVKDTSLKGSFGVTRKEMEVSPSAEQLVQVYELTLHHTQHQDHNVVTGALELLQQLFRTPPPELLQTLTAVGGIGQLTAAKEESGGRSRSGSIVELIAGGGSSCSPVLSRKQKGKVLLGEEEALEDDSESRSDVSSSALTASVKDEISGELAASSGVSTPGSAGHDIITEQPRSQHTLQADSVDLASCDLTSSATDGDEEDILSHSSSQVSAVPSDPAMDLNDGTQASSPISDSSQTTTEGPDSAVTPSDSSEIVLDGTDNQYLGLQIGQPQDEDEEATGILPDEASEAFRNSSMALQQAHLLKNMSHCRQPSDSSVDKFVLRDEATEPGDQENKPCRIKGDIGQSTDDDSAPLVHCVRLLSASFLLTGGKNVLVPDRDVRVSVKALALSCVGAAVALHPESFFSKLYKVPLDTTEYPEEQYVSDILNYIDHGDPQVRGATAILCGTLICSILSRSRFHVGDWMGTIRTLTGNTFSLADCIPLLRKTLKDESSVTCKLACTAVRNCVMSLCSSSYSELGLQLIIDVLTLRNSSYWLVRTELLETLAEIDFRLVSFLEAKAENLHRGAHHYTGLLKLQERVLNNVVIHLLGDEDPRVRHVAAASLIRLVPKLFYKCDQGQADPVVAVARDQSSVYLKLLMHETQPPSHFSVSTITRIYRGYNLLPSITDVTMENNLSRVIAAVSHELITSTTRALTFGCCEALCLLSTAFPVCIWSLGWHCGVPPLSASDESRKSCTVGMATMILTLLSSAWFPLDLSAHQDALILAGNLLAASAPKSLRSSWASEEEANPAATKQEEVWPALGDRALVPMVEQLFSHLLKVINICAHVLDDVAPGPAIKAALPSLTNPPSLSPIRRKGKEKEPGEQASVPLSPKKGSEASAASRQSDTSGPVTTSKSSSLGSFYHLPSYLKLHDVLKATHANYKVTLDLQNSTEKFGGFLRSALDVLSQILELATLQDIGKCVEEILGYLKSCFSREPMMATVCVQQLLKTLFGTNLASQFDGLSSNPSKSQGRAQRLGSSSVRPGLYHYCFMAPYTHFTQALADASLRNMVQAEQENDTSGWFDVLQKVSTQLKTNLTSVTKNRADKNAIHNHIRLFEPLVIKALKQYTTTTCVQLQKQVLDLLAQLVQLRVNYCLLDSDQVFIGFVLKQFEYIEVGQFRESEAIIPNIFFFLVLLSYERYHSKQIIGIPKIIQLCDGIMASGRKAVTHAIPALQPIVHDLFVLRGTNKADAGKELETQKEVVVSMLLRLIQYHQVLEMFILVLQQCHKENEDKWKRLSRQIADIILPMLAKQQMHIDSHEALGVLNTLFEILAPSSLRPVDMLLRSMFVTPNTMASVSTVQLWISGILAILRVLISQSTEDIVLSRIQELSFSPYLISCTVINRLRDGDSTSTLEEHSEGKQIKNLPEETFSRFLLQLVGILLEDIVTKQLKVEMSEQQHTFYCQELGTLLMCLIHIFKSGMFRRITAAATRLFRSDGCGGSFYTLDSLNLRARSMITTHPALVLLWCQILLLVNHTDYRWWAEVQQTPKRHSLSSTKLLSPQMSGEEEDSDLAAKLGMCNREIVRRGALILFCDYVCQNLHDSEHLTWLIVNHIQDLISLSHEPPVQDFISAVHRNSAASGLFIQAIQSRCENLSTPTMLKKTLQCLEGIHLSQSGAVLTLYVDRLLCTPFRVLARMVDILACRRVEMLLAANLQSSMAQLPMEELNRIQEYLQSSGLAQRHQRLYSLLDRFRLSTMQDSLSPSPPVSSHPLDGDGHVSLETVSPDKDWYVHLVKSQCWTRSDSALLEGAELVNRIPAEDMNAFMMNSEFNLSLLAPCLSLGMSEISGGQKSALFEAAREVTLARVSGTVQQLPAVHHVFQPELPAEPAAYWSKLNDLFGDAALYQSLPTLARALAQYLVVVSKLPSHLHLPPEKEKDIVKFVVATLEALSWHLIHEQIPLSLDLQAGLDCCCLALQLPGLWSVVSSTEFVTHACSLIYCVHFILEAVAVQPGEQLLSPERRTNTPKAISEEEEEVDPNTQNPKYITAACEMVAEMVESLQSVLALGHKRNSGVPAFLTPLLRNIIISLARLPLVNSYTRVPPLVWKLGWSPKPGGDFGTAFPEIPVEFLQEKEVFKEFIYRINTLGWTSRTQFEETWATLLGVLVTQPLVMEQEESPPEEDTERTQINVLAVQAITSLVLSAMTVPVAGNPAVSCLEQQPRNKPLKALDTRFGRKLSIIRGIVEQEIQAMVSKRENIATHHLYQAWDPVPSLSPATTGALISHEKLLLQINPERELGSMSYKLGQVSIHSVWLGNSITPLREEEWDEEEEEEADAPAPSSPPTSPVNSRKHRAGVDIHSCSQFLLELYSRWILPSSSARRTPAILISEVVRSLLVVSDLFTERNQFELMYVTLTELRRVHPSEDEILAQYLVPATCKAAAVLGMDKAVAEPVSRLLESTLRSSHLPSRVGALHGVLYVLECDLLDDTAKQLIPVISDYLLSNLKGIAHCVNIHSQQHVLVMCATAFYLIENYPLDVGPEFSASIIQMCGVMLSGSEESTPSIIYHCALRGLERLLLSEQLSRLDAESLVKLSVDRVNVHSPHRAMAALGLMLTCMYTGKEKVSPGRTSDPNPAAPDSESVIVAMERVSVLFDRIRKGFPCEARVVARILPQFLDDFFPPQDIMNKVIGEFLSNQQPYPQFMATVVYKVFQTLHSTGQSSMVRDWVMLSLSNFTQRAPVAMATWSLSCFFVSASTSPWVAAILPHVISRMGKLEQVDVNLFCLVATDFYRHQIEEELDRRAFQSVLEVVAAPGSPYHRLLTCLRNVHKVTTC
# Assay: mutant huntingtin-calmodulin interaction inhibitors – biochemical, AlphaScreen, primary screen (AID 1671202);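 note: 0% = both proteins with DMSO and 100% = one protein alone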
# Conditions: AlphaScreen His-mHTT/GST-CaM binding, luminescence; at 15 µM, stronger effect = higher value
row,SMILES,inhibition
1,O=C(COc1ccccc1)Nc1nc2ccccc2s1,-8.3% (inactive)
2,O=[N+]([O-])c1c(Cl)cc(Cl)c2nsnc12,88% (active)
3,COc1ccc(OC)c(NC(=O)NS(=O)(=O)c2ccc(C)cc2)c1,14.2% (inactive)
4,CCN(c1ccc(F)cc1)S(=O)(=O)c1ccc2[nH]cc(C(=O)NCCN(C)C)c(=O)c2c1,3% (inactive)
5,COc1ccc(C(=O)Nc2ccccc2F)cc1OC,-1.2% (inactive)
6,CCCc1cc2c(=O)c(-c3ccc4c(c3)OCO4)c(CC)oc2cc1OC(=O)CC,-12.9% (inactive)
7,O=C(c1cccc2c1CCN2C(=O)C1CC1)N1CCOCC1,-4.9% (inactive)
8,COc1ccc(CC(=O)Nc2ccc(S(=O)(=O)Nc3c(C)cc(C)cc3C)cc2)cc1,13% (inactive)
9,CC(=O)Nc1nc(C)c(-c2csc(Nc3ccc(S(N)(=O)=O)cc3)n2)s1,52.1% (active)
10,Cc1cccc(C(=O)N2CCCN(C(=O)c3cccc(C)c3)CC2)c1,-1.9% (inactive)
11,CC(=O)Nc1ccc(S(=O)(=O)N2CCN(C3CCCCCCC3)CC2)cc1,2% (inactive)
12,Cc1cccc(CN2Cc3cccc4c3[C@H](C=CC4)CC2=S)c1,3.5% (inactive)
13,O=C(c1ccccc1)N1CCCC(c2ccnc(Nc3ccccc3)n2)C1 (centres undefined),43.6% (inactive)
14,COc1ccc(C2CC(C(F)(F)F)n3ncc(C(=O)NC45CC6CC(CC(C6)C4)C5)c3N2)cc1 (centres undefined),6% (inactive)
15,Cc1nc(NC(=O)c2ccoc2C)sc1C,10% (inactive)
16,COc1ccc(NC(=O)c2ccc(OC)cc2)cc1,-2% (inactive)
17,CC1CN(C(=O)COc2cccc3c2OC(C)(C)C3)CC(C)O1 (centres undefined),1.8% (inactive)
18,Cc1cccc(N2CCC(C(=O)NCc3ccccc3F)C2=O)c1C (centres undefined),-0.6% (inactive)
19,COc1cc(/C=C2\C(C)=C(C#N)c3nc(N)c(C#N)c(C)c32)ccc1O,60% (active)
20,O=S(=O)(c1cccnc1)N1CCN(c2ccc(-c3cccs3)nn2)CC1,-2.7% (inactive)
21,COCOCCn1cc(CN2CCS(=O)(=O)N(Cc3ccc(-c4ccccc4)cc3)C(CC(C)C)C2=O)nn1 (centres undefined),60.8% (active)
22,O=C(NCc1ccc(F)cc1)C1CCN(c2cnn(Cc3ccccc3)c(=O)c2)CC1,2.29% (inactive)
23,Cc1ccc(F)cc1NC(=O)Cc1nn(C)c(=O)c2ccccc12,3% (inactive)
24,O=C(Cc1ccc2c(c1)OCO2)N1CCC(Oc2nc3ccccc3s2)CC1,61.1% (active)

row,SMILES,inhibition
1,O=C(Nc1cc(F)ccc1F)C(c1ccccc1)n1cccc1 (centres undefined),42.3% (inactive)
2,Cc1c(C(=O)N2CCN(C)CC2)c(CC(C)C)nn1-c1ccc(Cl)c(Cl)c1,94.8% (active)
3,CC(C)C(=O)N(C)CC(=O)N1N=C(c2ccc(F)cc2)CC1c1ccc(F)cc1 (centres undefined),29.5% (inactive)
4,CC(C)C1N=C2c3ccccc3N=C(SCC(=O)c3ccc(O)c(O)c3)N2C1=O (centres undefined),20% (inactive)
5,CC(C)NC(=O)c1ccc(C(=O)NC(C)C)nc1,0.9% (inactive)
6,Cc1nc2n(n1)C(c1ccc(Cl)cc1)C=C(c1ccc(Cl)cc1)N2 (centres undefined),31% (inactive)
7,CSc1ccc(C2C=C(c3cccs3)Nc3nnnn32)cc1 (centres undefined),2% (inactive)
8,O=C1CN(C(=O)c2ccccc2F)C(c2ccc(F)cc2)c2cc(F)ccc2N1 (centres undefined),-4% (inactive)
9,CCOC(=O)c1sc(NC(=O)CN2C(=O)c3ccccc3C2=O)c(SC#N)c1C,0.3% (inactive)
10,Cc1oc2c(Cl)c(Cl)c(O)cc2c1[N+](=O)[O-],32% (inactive)
11,N#Cc1ccc(Sc2nc3ccccc3o2)c([N+](=O)[O-])c1,12% (inactive)
12,O=C(Nc1c(F)cccc1F)N1CCc2[nH]cnc2C1c1ccncc1 (centres undefined),-5.1% (inactive)
13,COc1ccc(OCc2noc(-c3cccc(F)c3)n2)cc1,-9.7% (inactive)
14,CN1CCN(c2nc3c(c(=O)[nH]c(=O)n3C)n2CC(=O)c2ccc(Cl)cc2)CC1,-4% (inactive)
15,COc1ccc(NS(=O)(=O)c2ccc(N3C(=O)CCC3=O)cc2)c(OC)c1,-10.9% (inactive)
16,O=C(O)CCCCCNS(=O)(=O)c1cccc(C(F)(F)F)c1,-2% (inactive)
17,c1ccc2c(c1)CCN2c1nc(N2CCOCC2)c2n[nH]nc2n1,83.5% (active)
18,O=C(NCCN1CCOCC1)C1CC(=O)N(CCc2c[nH]c3ccc(F)cc23)C1 (centres undefined),-6.88% (inactive)
19,Cc1ccc2[nH]cc(CCN3CC(C(=O)Nc4cccc(C)c4C)CC3=O)c2c1 (centres undefined),30.5% (inactive)
20,COc1ccc(C2=NC(c3ccncc3)=Nc3ccc(Br)cc3N2)cc1,50.3% (active)
21,O=C(Nc1ccc(C(F)(F)F)cc1)N1CCc2c(nc[nH]c2=O)C1,-3.4% (inactive)
22,O=S(=O)(Nc1ccc(F)cc1)c1cccnc1Nc1ccc(Cl)cc1,-23.3% (inactive)
23,Cc1ccc(C)c(NC(=O)Cc2ccccc2)c1,0.9% (inactive)
24,O=C(CC1CCCCC1)N1CCCC(COc2ccc(C(=O)N3CCCCC3)cc2)C1 (centres undefined),13.4% (inactive)

row,SMILES,inhibition
1,CC1=Nc2c(ccc3cccnc23)C1(C)C,66.6% (active) and 14.1% (inactive)
2,CC(=O)N1CCc2c(sc(NC(=O)c3cc(C)oc3C)c2C(N)=O)C1,-3.5% (inactive)
3,Cc1cccc(-n2nc3c(c2NC(=O)C2CC2)CSC3)c1C,8% (inactive)
4,Cc1nc(-c2ccccc2)sc1C(=O)NCCOc1ccc(-c2cccs2)nn1,6% (inactive)
5,Fc1ccc(Nc2ncc3c(n2)CCN(Cc2ccccc2)C3)cc1,-7.34% (inactive)
6,O=C(Nc1ccc(S(=O)(=O)Nc2ccccn2)cc1)C1OC2OC3(CCCCC3)OC2C2OC3(CCCCC3)OC12 (centres undefined),22.5% (inactive)
7,CCN1CCCC1CNC(=O)c1ccc(Sc2ccc(C)cc2)c(NC(C)=O)c1 (centres undefined),-3% (inactive)
8,O=C(CCCn1c2ccccc2c(=O)c2ccccc21)Nc1ccc(C(F)(F)F)cn1,23% (inactive)
9,O=[N+]([O-])c1ccccc1S(=O)(=O)Nc1cccc2cccnc12,98.6% (active) and 99% (active)
10,Cc1cc(O)c(CN2CCCCC2)c2c1C(=O)C(=Cc1ccncc1)O2,10% (inactive)
11,N=C1S/C(=C\c2ccc(-c3ccccc3[N+](=O)[O-])o2)C(=O)N1c1ccc2c(c1)OCO2,26% (inactive)
12,CCc1onc(C)c1C1CCCN1C(=O)c1nn(C)cc1Cl (centres undefined),-0.93% (inactive)
13,O=[N+]([O-])c1ccccc1/C=C/CN1CCN(C/C=C/c2ccccc2)CC1,75.3% (active)
14,O=C1NC2(CCN(C(=O)c3ccccc3)CC2)Nc2cc(Cl)ccc21,-7.3% (inactive)
15,COc1ccc([C@@H]2C[C@H](c3ccccc3)Oc3cc(OC)ccc32)cc1,-9.3% (inactive)
16,O=C1OC(c2cccc(Br)c2)=N/C1=C\c1ccc(I)cc1,5% (inactive)
17,Cc1ccc(-c2ccc(CN3C(C(C)C)C(=O)N(Cc4cn(CCC5OCCCO5)nn4)CCS3(=O)=O)cc2)cc1 (centres undefined),19% (inactive)
18,COCCCNC(=O)c1cnn2c(C(F)(F)F)cc(-c3cccs3)nc12,10% (inactive)
19,O[C@H]1CN(Cc2cccs2)[C@@H](c2ccc(Cl)cc2)C[C@@H]1n1cc(C2CC2)nn1,98.3% (active)
20,COc1ccc([N+](=O)[O-])cc1NC(=O)CC(C)C,-0.3% (inactive)
21,COc1ccc(-n2c3c(cc(C(=O)N4CCOCC4)c2=O)C(=O)CC(C)(C)C3)cc1,-1% (inactive)
22,c1ccc(-c2n[nH]c(C3CCN(Cc4cccnc4)CC3)n2)cc1,9.4% (inactive)
23,COc1ccccc1N1CCN(C(=O)CSCc2ccccc2C)CC1,66.4% (active)
24,Cc1ccccc1Oc1nc(N2CCCC2)nc2c1CN(Cc1ccncc1)CC2,17.7% (inactive)

row,SMILES,inhibition
1,CC(=O)c1cccc(NC(=O)C2CCN(S(=O)(=O)c3ccc(Br)cc3)CC2)c1,-1.7% (inactive)
2,Cc1ccc(F)cc1NC(=O)CSc1nnc(-c2ccco2)c(-c2ccco2)n1,86% (active)
3,COc1ccccc1NC(CNS(=O)(=O)c1ccc(Cl)cc1)c1ccccc1 (centres undefined),64% (active)
4,N#Cc1ccc(C(=O)N2CCCC(c3ccnc(Nc4ccccc4)n3)C2)cc1 (centres undefined),-5.02% (inactive)
5,CCC(CC)NC(=O)C1CCc2nc(N3CCN(C(C)=O)CC3)sc2C1 (centres undefined),11.6% (inactive)
6,COc1ccc(-c2csc(Nc3ccc(O)cc3)n2)cc1,61.1% (active)
7,O=[N+]([O-])c1cc(S(=O)(=O)CCCN2CCOCC2)ccc1F,97% (active)
8,O=S(=O)(c1cccc(Cl)c1Cl)N1CCN(c2cc(N3CCCC3)ncn2)CC1,2.9% (inactive)
9,Cc1cc2c(N3CCC(C(=O)Nc4cccc(F)c4)CC3)nccc2s1,45.2% (inactive)
10,COc1ccc2nc(SCC(=O)NCc3cccs3)[nH]c2c1,-2% (inactive)
11,COc1cc(C=C(C#N)c2nc(-c3ccc4c(c3)OCO4)cs2)cc(OC)c1OC(C)=O,-4.5% (inactive)
12,COc1cccc(OC)c1C(=O)Nc1sc2c(c1C(N)=O)CCCC2,25.3% (inactive)
13,Cc1cc(C)cc(NC(=O)NC2CCN(c3ccccc3)C2=O)c1 (centres undefined),-6.4% (inactive)
14,COc1cccc(C2CC(c3cc(Br)ccc3F)n3nnnc3N2)c1 (centres undefined),4.06% (inactive)
15,N#CCSc1nc2c(c(=O)n1Cc1ccccc1)C1(CCCC1)Cc1ccccc1-2,-2.7% (inactive)
16,COc1ccc(C=C2Oc3c(ccc(O)c3CN3CCN(C)CC3)C2=O)cc1OC,6.2% (inactive)
17,CCOc1ccccc1Oc1c(C)oc2c(CN(CC)CC)c(O)ccc2c1=O,3.7% (inactive)
18,COc1ccc(CNC(=O)CC2CCN(C(=O)c3[nH]c(C)c(C)c3C)CC2)cc1,11.4% (inactive)
19,Cc1cc(-c2[nH]c3c(c2-c2cc(C)sc2C)c(=O)n(C)c(=O)n3C)c(C)s1,-3% (inactive)
20,N#Cc1nc(-c2ccco2)oc1N1CCN(C(=O)c2ccccc2F)CC1,-5.8% (inactive)
21,Cn1nc(-c2nc(-c3cccc(F)c3)no2)c2c1CCN(C(=O)Cc1cccs1)C2,20.1% (inactive)
22,COc1ccccc1NC(=O)Nc1nc(CC(=O)N2CCc3ccccc32)cs1,14.7% (inactive)
